Data on 16 molecules can be found in ChEMBL document CHEMBL2218924, “A broad activity screen in support of a chemogenomic map for kinase signalling research and drug discovery” (Biochem J, 2013).

For the assay, the target named is T1, Tyrosine-protein kinase ZAP-70 (Homo sapiens) (UniProt P43403).
T1 sequence (whole entry): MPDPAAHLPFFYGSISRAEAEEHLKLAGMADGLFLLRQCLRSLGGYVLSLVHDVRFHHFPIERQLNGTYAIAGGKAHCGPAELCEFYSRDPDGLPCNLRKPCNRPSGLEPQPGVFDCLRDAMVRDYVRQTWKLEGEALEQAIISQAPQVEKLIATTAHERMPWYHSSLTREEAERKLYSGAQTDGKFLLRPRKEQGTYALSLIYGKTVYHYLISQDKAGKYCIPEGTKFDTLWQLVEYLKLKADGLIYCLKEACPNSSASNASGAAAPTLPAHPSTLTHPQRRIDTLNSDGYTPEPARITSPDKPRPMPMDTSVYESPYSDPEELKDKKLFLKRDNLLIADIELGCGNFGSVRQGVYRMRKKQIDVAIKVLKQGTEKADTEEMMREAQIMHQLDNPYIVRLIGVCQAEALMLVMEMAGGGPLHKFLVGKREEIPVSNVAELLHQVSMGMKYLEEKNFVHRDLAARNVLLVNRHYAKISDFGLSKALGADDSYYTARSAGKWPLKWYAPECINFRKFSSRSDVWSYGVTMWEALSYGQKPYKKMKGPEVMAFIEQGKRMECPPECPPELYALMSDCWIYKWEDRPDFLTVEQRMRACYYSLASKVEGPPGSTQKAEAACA
To be noted: at 10 µM.
A word on the residual activity: it is the signal under treatment as a percentage of the control signal. Consider `Oc1ccc(Nc2nc(-c3ccc(Cl)cc3)cs2)cc1`, for which the residual activity turned out to be 130%.
In the case of `O=C1Nc2ccccc2/C1=C1/Nc2ccccc2/C1=N\OCCC(O)CO` (stereo unspecified) it was 98%; in that of `Cc1nc2cc3nc(-c4cccs4)cnc3cc2n1C`, 115%; in that of `O=C1Nc2ccc(Cl)cc2/C1=C/c1cc(Cl)c(O)c(Cl)c1`, 100%.
In the case of `O=C(Nc1cccc(Nc2nccc(Nc3cccc(C(F)(F)F)c3)n2)c1)C1CC1` it was 116%; in that of `Ic1cccc(CSc2nnc(-c3ccncc3)o2)c1`, 102%; in that of `O=c1cc(N2CCNCC2)oc2c(-c3ccccc3)cccc12`, 99%.
In the case of `Nc1nc(Nc2ccc(S(N)(=O)=O)cc2)nn1C(=S)Nc1c(F)cccc1F` it was 86%; in that of `NC(=O)Nc1sc(-c2ccc(F)cc2)cc1C(N)=O`, 107%.
For the molecule `COc1cc2ncnc(N3CCN(C(=O)Nc4ccc(Oc5ccccc5)cc4)CC3)c2cc1OC`, the residual activity stood at 98%.
Take `Fc1ccc(-c2nc3n(c2-c2ccncc2)CCS3)cc1`: the residual activity is 124%.
As to `CC[n+]1c(/C=C/N(C)c2ccccc2)n(-c2ccccc2)c2ccc(-c3nc4ccccc4s3)cc21`, the residual activity came to 130%.
In the case of `CO[C@H]1C[C@@H]2CC[C@@H](C)[C@@](O)(O2)C(=O)C(=O)N2CCCC[C@H]2C(=O)O[C@H]([C@H](C)C[C@@H]2CC[C@@H](O)[C@H](OC)C2)CC(=O)[C@H](C)/C=C(\C)[C@@H](O)[C@@H](OC)C(=O)[C@H](C)C[C@H](C)/C=C/C=C/C=C/1C`, the residual activity was 121%.
In the case of `O=[N+]([O-])c1ccc(-c2nc(-c3ccc(F)cc3)c(-c3ccncc3)[nH]2)cc1` it was 122%.
In the case of `COc1ccc2c(c1)c(C1=C(c3c[nH]c4ccccc34)C(=O)NC1=O)cn2CCCN(C)C` it was 120%.
Regarding `COc1cc2nccc(Oc3ccc(NC(=O)Nc4cc(C)on4)c(Cl)c3)c2cc1OC`, the residual activity was determined as 107%.
